From PubChem BioAssay AID1259324 (C. David Weaver Laboratory, Vanderbilt University, 2017)
The whole screen tested about 34,000 compounds, of which fewer than 10 were called active.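 How the source made its calls: active means primary screen hit, no activity in plain HEK293 cells, and in GIRK2-only cells above 5% efficacy rising with concentration; inactive means the rest, including fluorescent compounds.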 Only a sample is shown.

Target: G protein-activated inward rectifier potassium channel 2 (Homo sapiens) (UniProt P48051)
Sequence (P48051 whole entry, looked up): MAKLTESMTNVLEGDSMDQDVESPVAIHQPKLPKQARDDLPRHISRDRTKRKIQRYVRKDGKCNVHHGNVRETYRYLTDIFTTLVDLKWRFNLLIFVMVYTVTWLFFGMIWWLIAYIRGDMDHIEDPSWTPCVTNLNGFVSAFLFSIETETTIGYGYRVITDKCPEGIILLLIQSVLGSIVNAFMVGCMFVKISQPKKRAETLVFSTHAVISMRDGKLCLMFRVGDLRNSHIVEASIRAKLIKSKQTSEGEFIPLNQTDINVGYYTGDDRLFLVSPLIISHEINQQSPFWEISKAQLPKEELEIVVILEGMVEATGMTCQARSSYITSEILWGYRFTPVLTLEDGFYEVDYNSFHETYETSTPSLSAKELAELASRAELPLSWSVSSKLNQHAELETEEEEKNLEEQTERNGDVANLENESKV
Test: activators of NPY4-receptor-primed GIRK2 channels, summary, cell-based, HEK293, thallium flux (AID 1259324)
Details: HEK293 GIRK2/NPY4 cells, thallium flux fluorescence

outcome, inactive:
COCCNC(=O)CCn1cnc2c(cnn2C(C)(C)C)c1=O
O=S(=O)(NCC#CCN1CCc2ccccc2C1)c1c(F)cccc1F
Cc1ccc(-c2ccc(=O)n(CCCC(=O)Nc3ccc(S(N)(=O)=O)cc3)n2)cc1
COc1cc(OC)cc(C(=O)N2CCc3cc(S(=O)(=O)NC4CCCC4)ccc32)c1
Cn1cccc1C(CNS(=O)(=O)c1ccc(F)cc1)N1CCOCC1 (configuration not stated)
Cn1cccc(C(=O)N2CCC(c3nnc(-c4ccco4)s3)CC2)c1=O
O=C(NCC1(c2cccs2)CCOCC1)Nc1cccc(C(F)(F)F)c1
CC(=O)c1ccc(S(=O)(=O)N2CCC(c3nnc(C4CC4)o3)CC2)cc1
COc1ccc(Cl)cc1N1CC(c2nc(-c3ccccc3C)no2)CC1=O (configuration not stated)
CCOc1ccc(-c2cc(=O)n(CC(=O)Nc3ccccc3F)cn2)cc1
O=C(Cc1ccc(-c2ccccc2)cc1)NCC1CCN(Cc2ccco2)CC1
CCOc1ccc(NC(=O)NCCCn2nc(-c3ccncc3)ccc2=O)cc1 inactive; active
CCOc1ccc2ccccc2c1C(=O)N1CCN(c2ncnc3c2nnn3C)CC1
COc1ccc(Cl)cc1C(=O)NCCNc1cc(-n2ccnc2C)ncn1
Cc1c(C(=O)NCc2ccccc2Cl)nnn1-c1ccc(F)cc1
COC(=O)c1c2c(nc3c1c(-c1ccccc1)nn3C1CCS(=O)(=O)C1)CCC2 (configuration not stated)
O=C(CCCS(=O)(=O)c1ccccc1)Nc1nc2c(F)cccc2s1
O=C(C1CCCCC1)N(CCN1CCOCC1)c1nc2c(Cl)cccc2s1
Cc1cccc(NC(=O)c2cc(-c3ccco3)nc3c2c(C)nn3C2CCS(=O)(=O)C2)c1 (configuration not stated)
Cc1cc(C(=O)Nc2nc(-c3cccs3)cs2)on1 inactive; active
COc1coc(C(=O)Nc2ccc(C(N)=O)cc2)cc1=O
COc1ccc(NC(=O)Cn2cc(OC)c(=O)cc2CSc2nccc(C)n2)cc1
O=C(C1CC=CCC1)N1CCN(CCn2ccnc2)CC1 (configuration not stated)
Cn1c(=O)c2cc(C(=O)NC3CCCCCC3)sc2n(C)c1=O
CC(C)(C)C(=O)N1CCc2ccc(NS(=O)(=O)c3ccc(Cl)s3)cc21
COc1ccccc1C1(CNC(=O)Cc2ccc(F)cc2)CCOCC1
O=C(NCC(O)c1ccc(C(F)(F)F)cc1)C1(c2cccs2)CCCC1 (configuration not stated)
CCOC(=O)N1CCN(C(c2ccccc2F)c2sc3nc(CC)nn3c2O)CC1 (configuration not stated)
COc1ccccc1CCNC(=O)Cc1csc(NC(=O)C2CCC(=O)N2)n1 (configuration not stated)
O=C(Cc1cc(-c2ccc(F)cc2)on1)N1CCc2ccccc21
COc1ccc(CCNC(=O)Nc2cc(N3CCCS3(=O)=O)ccc2C)cc1
O=C(c1cccs1)N1CCc2ccc(NS(=O)(=O)Cc3cccc(Cl)c3)cc21
O=C(NCCC1=CCCCC1)C(=O)NCc1nc(-c2ccccc2)no1
CCC(=O)Nc1ccc(SCC(=O)NCC2CCCO2)nn1 (configuration not stated)
COc1ccc(NC(=O)N2CCN(c3cc(OC)nc(OC)n3)CC2)cc1
Cc1ccc(-n2ccnc2N2CCN(C(=O)c3cccs3)CC2)cc1
COc1ccc(C)cc1S(=O)(=O)NCC(c1ccc(F)cc1)N1CCN(C)CC1 (configuration not stated)
